Source: PubChem
A selection: hits, their analogues and other compounds. The true share with any hit is near 2.8%.
AHR act: activators of human aryl hydrocarbon receptor. P35869. 320,000 compounds, 2.5% hits. AHR-responsive luciferase reporter cells, luminescence. activation, % at 5 µM; in the data active = activation above about 47%;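 note: 0% = vehicle wells and 100% = reference agonist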
PolyA inh: blocks polyadenylation in yeast reporter cells; activity score, % at 12 µM; AID 1875; 300,000 compounds, 0.02% hits; S. cerevisiae SKY197-pL101 polyadenylation reporter, beta-gal luminescence; efflux-impaired pdr1/pdr3 knockout yeast; score 100 = 6 SD above DMSO;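 active = lowest replicate activity score at least 50, where 100 means six control SD above control mean; inconclusive = lowest score under 50 but half or more replicates reach 50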;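 note: yeast exposed to compound for 9 h at 30 °C; higher score means more reporter readthrough which indicates perturbed polyadenylation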
HIF act: HIF pathway transcriptional activation; activation, % at 7.5 µM (by protocol); U2OS HRE-luciferase reporter, luminescence; normalized: DMSO 0%, desferrioxamine 100%; 300,000 compounds, 0.32% hits;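 active = mean activation of at least 10% of the iron chelator positive control signal, with at least half of replicates also reaching 10%; inconclusive = mean and replicate majority disagree about reaching 10%; inactive = mean and most replicates under 10%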
p-CIP stab down: lowers stability of the mouse p/CIP coactivator protein. Q05BA5. F442A p/CIP-EGFP cells, EGFP fluorescence, 16 h. decrease of EGFP signal, % at 10 µM. 290,000 compounds, 0.01% hits. AID 1984;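 active = EGFP signal decrease of at least 30% at 10 µM or well 3 SD below plate mean, unless failing retest; inactive = the rest, including hits failing retest or dose response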
Target sequence (Q05BA5 1-1403): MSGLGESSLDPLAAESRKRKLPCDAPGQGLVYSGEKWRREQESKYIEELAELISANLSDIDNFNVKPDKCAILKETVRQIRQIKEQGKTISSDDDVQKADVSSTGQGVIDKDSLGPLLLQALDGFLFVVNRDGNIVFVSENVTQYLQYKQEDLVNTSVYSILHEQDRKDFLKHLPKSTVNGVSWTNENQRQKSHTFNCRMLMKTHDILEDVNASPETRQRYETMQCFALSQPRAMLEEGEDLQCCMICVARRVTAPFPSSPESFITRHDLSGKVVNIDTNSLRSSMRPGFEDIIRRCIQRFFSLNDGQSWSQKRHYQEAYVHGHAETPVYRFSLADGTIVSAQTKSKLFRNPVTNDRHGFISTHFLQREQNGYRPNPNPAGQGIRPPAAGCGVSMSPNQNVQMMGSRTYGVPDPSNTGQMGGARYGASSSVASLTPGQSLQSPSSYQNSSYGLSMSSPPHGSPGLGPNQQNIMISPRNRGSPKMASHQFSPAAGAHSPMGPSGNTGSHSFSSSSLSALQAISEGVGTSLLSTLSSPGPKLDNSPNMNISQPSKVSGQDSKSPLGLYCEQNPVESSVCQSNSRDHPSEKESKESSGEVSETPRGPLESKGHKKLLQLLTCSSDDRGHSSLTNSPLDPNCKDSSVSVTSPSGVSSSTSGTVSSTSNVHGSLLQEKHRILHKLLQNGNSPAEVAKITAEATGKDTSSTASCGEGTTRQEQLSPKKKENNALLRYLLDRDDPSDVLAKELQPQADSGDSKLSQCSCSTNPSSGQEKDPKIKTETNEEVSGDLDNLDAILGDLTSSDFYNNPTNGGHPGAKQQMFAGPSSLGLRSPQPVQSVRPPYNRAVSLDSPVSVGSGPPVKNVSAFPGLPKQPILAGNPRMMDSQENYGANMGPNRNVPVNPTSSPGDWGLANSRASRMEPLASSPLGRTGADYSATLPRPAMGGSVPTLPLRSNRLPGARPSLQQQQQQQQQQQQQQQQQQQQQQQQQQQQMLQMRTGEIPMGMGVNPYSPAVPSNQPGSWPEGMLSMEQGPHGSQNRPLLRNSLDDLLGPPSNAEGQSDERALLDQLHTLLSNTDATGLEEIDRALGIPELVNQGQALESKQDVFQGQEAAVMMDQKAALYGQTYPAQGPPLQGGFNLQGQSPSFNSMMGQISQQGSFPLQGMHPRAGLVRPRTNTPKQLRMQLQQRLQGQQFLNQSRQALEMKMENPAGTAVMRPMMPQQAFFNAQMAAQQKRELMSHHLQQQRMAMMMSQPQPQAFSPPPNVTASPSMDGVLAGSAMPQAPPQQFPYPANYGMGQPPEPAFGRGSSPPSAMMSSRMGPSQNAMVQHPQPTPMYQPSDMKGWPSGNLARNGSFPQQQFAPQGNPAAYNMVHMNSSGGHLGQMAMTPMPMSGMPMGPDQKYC
Platelet DG rel: platelet dense granule release activity | human platelet-rich plasma, SFLLRN dense granule ATP release, luminescence | inhibition, %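 (compounds screened at 7.5 µM in platelet-rich plasma)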 | 300,000 compounds, 0.22% hits | AID 1663;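 active = mean replicate score, as percent of positive control, at or above 50; inconclusive = mean below 50 but at least one replicate at or above 50; inactive = mean and every replicate below 50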
* hit, by the source's call; ? = inconclusive; / = no result given.

SMILES	AHR act	PolyA inh	HIF act	p-CIP stab down	Platelet DG rel
CC(C)(C)c1ccc(C(=O)NC(=S)NNC(=O)c2cccs2)cc1	74*	-71	2	-5	52*
Cn1c(SCC(=O)NCC2CCCO2)ncc(C(=O)Nc2ccc(Cl)cc2)c1=O (stereo unspecified)	56*	16	2	/	10
O=c1cc(-c2ccccc2)[nH]c2ccc(F)cc12	58*	-4	0	4	9
Cc1nc2ccc(NC(=O)c3cccs3)cc2s1	2	-18	2	4	10
S=c1[nH]nc(C2CCCCC2)o1	0	2	0	4	6
COC(=O)c1ccccc1NC(=O)COC(=O)C1CCCCC1	1	8	0	-13	-8
Cc1ccccc1C(=O)N1CCC(C(=O)Nc2ccc(S(=O)(=O)N3CCCCC3)cc2)CC1	0	5	0	5	16
O=c1[nH]c2ccccc2nc1/C=C/c1ccccc1	57*	-18	4	-6	4
COc1cccc(C(=O)Nc2ccc3[nH]ncc3c2)c1	52*	-12	2	-11	9
O=C1N=C(N2CCOCC2)S/C1=C\c1ccc(-c2ccccc2Cl)o1	50*	14	0	-14	-23
Cc1cc(/C=C(\C#N)c2nc3ccccc3[nH]2)c(C)n1C	55*	-11	3	-36	-1
Cc1c(N2C(=O)c3cccc4cccc(c34)C2=O)c(=O)n(-c2ccccc2)n1C	2	4	0	-12	6
CC(OC(=O)c1cccc(NS(C)(=O)=O)c1)C(=O)Nc1ccc(N2CCOCC2)cc1 (stereo unspecified)	4	21	0	18	-3
Cc1cc(C)c(C(=O)N2CCCC(N3CCN(c4cccc(C(F)(F)F)c4)CC3)C2)o1 (stereo unspecified)	13	-8	135*	1	1
CCN(CC(=O)Nc1c(F)cccc1F)C(=O)c1cc(S(=O)(=O)N2CCOCC2)ccc1N1CCCC1	1	-16	0	/	19
CCN1CCn2c3c(c4cc(Br)ccc42)CCCC31 (stereo unspecified)	49*	-8	0	/	9
CCOc1ccc(NC(=O)C2CCCN(c3cnccn3)C2)cc1 (stereo unspecified)	64*	2	0	3	0
CCN(CC)c1ccc(/C=N/Nc2nc3ccccc3[nH]2)c(O)c1	51*	3	83*	-22	2
Cc1sc2nc(SCC(=O)N3CCCCC3)[nH]c(=O)c2c1C	8	20	0	-8	-2
N#C/C(=C/c1ccc(-c2ccccc2)o1)c1nc(-c2cccs2)cs1	54*	/	/	-36	/
CCCn1c2ccccc2c2cnn(CC(=O)NC3CCCC(C)C3C)c(=O)c21 (stereo unspecified)	1	2	13*	-5	1
O=C(CSc1nccc(=O)[nH]1)c1c[nH]c2ccccc12	12	-16	0	2	-2
Cc1nn2c(NCCCn3ccnc3)cc(C(C)C)nc2c1-c1ccccc1	48*	9	-1	0	-2
Cc1ccc2oc(C(=O)N(C)Cc3ccc(C)o3)c(C)c2c1	0	-16	2	-4	11
CC(C)CN1CCNC(=O)C1CC(=O)NCc1cnn(-c2cccc(F)c2)c1 (stereo unspecified)	0	16	0	-14	0
SMILES	AHR act	PolyA inh	HIF act	p-CIP stab down	Platelet DG rel
CCOC(=O)CN(C(=O)COc1nc(C)cc(C)c1C#N)c1cccc(Cl)c1	-2	14	25*	4	-12
Cc1cc(-n2c(C)cc(C(=O)COc3ccc(F)c(F)c3)c2C)no1	5	/	/	/	/
Cc1cccc(NC(=S)N/N=C/c2ccc([N+](=O)[O-])s2)c1	71*	-95	1	-31	/
[O-]/[N+](=C\c1ccccc1)c1ccccc1	3	/	/	/	/
O=C(Nc1ccc(Cl)cn1)Nc1ccccc1F	39	-11	5	-2	0
c1ccc(-c2ccc(-n3ccnc3)cc2)cc1	19	-13	/	-5	3
COc1cccc(-c2nnc(NC(=O)c3cccs3)s2)c1	64*	-2	2	-15	-2
Cc1cccc(NC(=O)c2cccc3c2-c2ccccc2C3=O)n1	5	-16	-1	-7	-3
CCSC1=N/C(=C\C=C2/Oc3ccccc3N2CC)C(=O)S1	75*	-5	0	-117	2
Cc1nccn1CC(=O)N/N=C/c1cccs1	-1	-10	0	1	1
COc1cccc(CNC(=O)c2ccc3c(c2)N(C)CCS3)c1OC	56*	-6	0	-5	-3
CCc1nnc(NC(=O)COc2ccccc2[N+](=O)[O-])s1	-5	-24	3	-6	-1
Cc1ccsc1/C=N/n1c(-c2cccnc2)n[nH]c1=S	60*	6	-1	-5	1
COc1ccc(-c2nc(C(N)=O)c3[nH]c(=O)n(-c4cccc(Cl)c4)c3n2)cc1OC	/	16	0	2	1
N#Cc1c(-c2ccc(F)cc2)cc(-c2cccnc2)nc1N	55*	-4	0	-3	3
COc1ccc2c(C)cc(N3CCN(c4ccc(F)cc4)CC3)nc2c1	69*	-4	0	-4	6
COC(=O)c1ccc(NC(=O)c2cc[n+](Cc3ccccc3)cc2)cc1	/	14	-2	-2	0
CCSc1nncn1/N=C/c1ccc(OC)c(OC)c1	48*	1	1	7	15
COc1ccccc1CCC(=O)Nc1ccc(C)cc1Cl	4	-7	4	-9	1
NNC(=O)c1c(O)c2cccc3c2n(c1=O)CCC3	9	-8	0	-7	6
COc1ccc(-c2cc(N)n(S(=O)(=O)Cc3ccccc3)n2)c(OC)c1	62*	-18	0	-4	-10
O=C1c2ccccc2C(Nc2ccc(Cl)cc2)N1CCN1CCOCC1 (stereo unspecified)	5	13	0	-18	1
Cc1cccc(-c2nc3ccccc3c(=O)[nH]2)c1	68*	14	4	-5	7
COc1cccc(/C=N/Nc2ncnc3c2ncn3Cc2ccccc2)c1O	-1	10	68*	-10	-11
COc1ccc2nc(NNC(=O)COc3ccccc3)sc2c1	72*	14	0	6	9
Cc1cccc2nc(-c3ccco3)c(Nc3ccccc3)n12	1	-15	0	-9	-5
Cc1ccc(S(=O)(=O)N(Cc2ccc(Cl)cc2)c2ccccc2C(=O)NCc2ccco2)cc1	3	-13	0	-13	-8
Cc1cc(C)nc(N/N=C/c2ccccc2OCc2ccc([N+](=O)[O-])cc2)n1	8	21	1	-7	8
Cc1ccc(C(=O)CSc2nnc(CNc3nc(-c4ccccc4)cs3)n2C)cc1	4	10	0	-11	-2
CC1CN(C(=O)COC(=O)c2ccc(Cl)nc2)CC(C)O1 (stereo unspecified)	2	-1	0	19	-5
